Measurements: PubChem BioAssay (NCI)
“And” between values parts separate entries of the source, which are not always exact repeats. Identical values can stand only once. The panel holds about 83,000 compounds, 20% with a hit somewhere; the sample as a whole holds those more often.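 Results are percent growth after 48 hours of single-concentration exposure. 100 means growth as in untreated cells, lower positive values show inhibition; negative values down to -100 show cell death.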 The source made the active and inactive calls. How the source made its calls: active means growth percent below 10; inactive means the rest.

Tests used:
Test in all cases: NCI-60 one-dose screen, 48 h (100 = growth as untreated, 0 = no growth, -100 = all killed)
Conditions in all cases: 10 µM unless noted
NCI-H23 lung = tested on: NCI-H23 lung
NCI-H226 lung = tested on: NCI-H226 lung
NCI-H322M lung = tested on: NCI-H322M lung
HOP-62 NSCLC = tested on: HOP-62 NSCLC
NCI-H460 lung = tested on: NCI-H460 lung
HOP-92 NSCLC = tested on: HOP-92 NSCLC
NCI-H522 lung = tested on: NCI-H522 lung
A549/ATCC NSCLC = tested on: A549/ATCC NSCLC
786-0 renal = tested on: 786-0 renal
COLO 205 colon = tested on: COLO 205 colon
DU-145 prostate = tested on: DU-145 prostate
K-562 leukemia = tested on: K-562 leukemia
MALME-3M melanoma = tested on: MALME-3M melanoma
MDA-MB-231 breast = tested on: MDA-MB-231 breast
RXF 393 renal = tested on: RXF 393 renal
SF-268 CNS = tested on: SF-268 CNS
SF-295 CNS = tested on: SF-295 CNS
SF-539 CNS = tested on: SF-539 CNS
UACC-257 melanoma = tested on: UACC-257 melanoma
M14 melanoma = tested on: M14 melanoma

SMILES | growth (NCI-H23 lung) | growth (NCI-H226 lung) | growth (NCI-H322M lung) | growth (HOP-62 NSCLC) | growth (NCI-H460 lung) | growth (HOP-92 NSCLC) | growth (NCI-H522 lung) | growth (A549/ATCC NSCLC) | growth (786-0 renal) | growth (COLO 205 colon) | growth (DU-145 prostate) | growth (K-562 leukemia) | growth (MALME-3M melanoma) | growth (MDA-MB-231 breast) | growth (RXF 393 renal) | growth (SF-268 CNS) | growth (SF-295 CNS) | growth (SF-539 CNS) | growth (UACC-257 melanoma) | growth (M14 melanoma)
CC(C)c1ccc2nc3ccc(C(=O)NCCN4CCN(c5ccccc5)CC4)cn3c(=O)c2c1 | 50.5% (inactive) | 38.4% (inactive) | 86.8% (inactive) | 90.9% (inactive) | 65.2% (inactive) | 58.1% (inactive) | 67.4% (inactive) | 57.3% (inactive) | 34.4% (inactive) | 45.8% (inactive) | 80% (inactive) | 45.1% (inactive) | 48.3% (inactive) | 59.3% (inactive) | 3.14% (active) | 72.9% (inactive) | 23.1% (inactive) | 40.8% (inactive) | 60.2% (inactive) | 63.8% (inactive)
Nc1ncnc2c1ncn2C1OC(CO)C(O)C1O (stereo not given) | 111% (inactive) and 93.6% (inactive) and 103% (inactive) | 105% (inactive) and 82.7% (inactive) and 103% (inactive) | 114% (inactive) and 60.9% (inactive) and 111% (inactive) | 120% (inactive) and 93.4% (inactive) and 95% (inactive) | 113% (inactive) and 43.4% (inactive) and 103% (inactive) | 93.4% (inactive) and 100% (inactive) and 89.5% (inactive) | 106% (inactive) and -20.2% (active) and 110% (inactive) | 106% (inactive) and 97.7% (inactive) | 104% (inactive) and 73.7% (inactive) and 100% (inactive) | 121% (inactive) and 100% (inactive) | 116% (inactive) and 47.5% (inactive) and 106% (inactive) | 93.5% (inactive) and 26.1% (inactive) and 116% (inactive) | 147% (inactive) and 107% (inactive) and 128% (inactive) | 122% (inactive) and 52.5% (inactive) and 113% (inactive) | 115% (inactive) and 103% (inactive) | 106% (inactive) and 121% (inactive) and 102% (inactive) | 105% (inactive) and 104% (inactive) and 100% (inactive) | 109% (inactive) and 98% (inactive) and 91.5% (inactive) | 84.9% (inactive) and 124% (inactive) and 105% (inactive) | 111% (inactive) and 115% (inactive)
O=C(Oc1cccc2cccnc12)c1ccccc1 | 94.3% (inactive) and 103% (inactive) | 110% (inactive) and 102% (inactive) | 107% (inactive) and 117% (inactive) | 98.8% (inactive) and 106% (inactive) | 87.1% (inactive) and 109% (inactive) | 91% (inactive) and 110% (inactive) | -4.17% (active) and 98.3% (inactive) | 100% (inactive) and 103% (inactive) | 100% (inactive) and 107% (inactive) | 84.8% (inactive) and 106% (inactive) | 92.9% (inactive) and 107% (inactive) | 48.5% (inactive) | 89.8% (inactive) and 99% (inactive) | 84.5% (inactive) and 104% (inactive) | 99.5% (inactive) and 108% (inactive) | 87.1% (inactive) and 102% (inactive) | 97.5% (inactive) and 98.7% (inactive) | 97.9% (inactive) and 106% (inactive) | 86% (inactive) and 96.8% (inactive) | 83.2% (inactive) and 96.9% (inactive)
